# Test results from article PMC12136788.
# Whole data set: some 24,000 sequences, median “enrichment r” near 0.99, cut for the highest 2% near 3.7. The entries come from a sample that favours the highest values as a whole.
# T1: UNK ZnF1-3 (human, UniProt Q9C0B0 31-174)
# T1 sequence: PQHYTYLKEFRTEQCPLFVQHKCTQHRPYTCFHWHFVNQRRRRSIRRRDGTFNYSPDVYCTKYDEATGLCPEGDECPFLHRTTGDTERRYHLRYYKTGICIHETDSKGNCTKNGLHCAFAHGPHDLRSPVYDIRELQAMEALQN
# B1: chr6:29491266:29491267:-_ENSMUSG00000012535_ENSMUST00000012679|mus_mus|FALSE|FALSE (ssRNA)
# RNA: GGGAGUUCUACAGUCCGACGAUCGGGUUGGGCUCUACAUUAAAAGCAACUUUGACCCUGGCUAGUCCGGACUAUCAUCCCUAACCAUGAUAUAAGCAGACCAGGCUCCUUGUCUGGACAUUUCUAAAGGUGAACAGUUGGGGGCAACAGAGGAUUGAGCAUCA
# B2: chr3:182775190:182775191:-_ENSG00000078070_ENST00000265594|hu_mus|FALSE|FALSE (ssRNA)
# RNA: GGGAGUUCUACAGUCCGACGAUCCUGCACACUACAGUCUCUUUCAAACAAGUACACUGCGUUGCCAUGGUGAUCACCAAACACCUGGACUUCUACAUGCCUUGGAGUGUCCACGAACUUCUCGAUCAACAUUGCAUCAUCAUUCAACAGAGGAUUGAGCAUCA
# B3: 49705422_49710499_381_CDS_ENSG00000102531_ENST00000398316|human|control|control (ssRNA)
# RNA: GGGAGUUCUACAGUCCGACGAUCAAAGUUGGACCUUCCAUGUGUAGAGUGAGCAUCUACAUCUCCAUAGACUUGUGAAGACUGAUACUGUGGCAUAUACUGUGUUGUCAUGUCUCCAGCUCCAGUCACGGGUGAGUACAUAUGCAACAGAGGAUUGAGCAUCA
# B4: chr1:39494564:39494565:+_ENSG00000168653_ENST00000372967|hu_hu|hu_hu_hu_mus_True|1_1 (ssRNA)
# RNA: GGGAGUUCUACAGUCCGACGAUCAUGCAUUCGCCUCAUCGUUUUGUACCGAAGCAAGCACUCUUCGAAGUCAUCGAACUCUAUCUUGCACUCCUUUUUCGCCCGGGUCCCACCGAUCCCGUGUGCACACUCUAUCCAUUCUUUCAACAGAGGAUUGAGCAUCA
# B5: 117841126_117842589_621_3pUTR_ENSMUSG00000033326_ENSMUST00000106406|mouse|control|control (ssRNA)
# RNA: GGGAGUUCUACAGUCCGACGAUCCUUCUCCACCAGGUCCAGGAUGGUCUUCAGCCGGCCGAUAUUCCACUCAUCAACGUGCUGUUCAUAGAGAGUACCAUUCACGUCUGCUCCAUAGAUGGGAGGAUUGAAUGUGAGGUUUUUCAACAGAGGAUUGAGCAUCA
# B6: chr2:166765161:166765162:+_ENSMUSG00000002718_ENSMUST00000002790|mus_hu|motif|central (ssRNA)
# RNA: GGGAGUUCUACAGUCCGACGAUCGGAUAAACAUAUUGCUUCAAACAUGUAGUGAUUAAAGUGAGGUUUGCUUGGGUUCUUACGGACAGCUAAUAGCUUCUGUGUAAGCUGAGUGAUGAGAGUAGGGAUGUAGGGGAUUAUGGCCAACAGAGGAUUGAGCAUCA
# Molecular target: T1, UNK ZnF1-3
# Assay: nsRBNS (natural sequence RNA bind-n-seq); RBNS binding buffer (assumed for nsRBNS): 25 mM Tris pH 7.5, 150 mM KCl, 3 mM MgCl2, 0.01% Triton X-100, 500 ug/ml BSA, 20 U/ml SUPERase-In, 4 C; UNK is unkempt and MSI1 is Musashi-1; names of the RNAs are library labels; protein concentration not given here; high values mean tight binding
row,Binder,binding signal [enrichment R]
1,B1,0.897
2,B2,0.969
3,B3,0.997
4,B4,0.706
5,B5,1.09
6,B6,1.62
